# An excerpt weighted towards active compounds, which were near 3% of everything screened.
# Tau fluor counter: Counterscreen qHTS for Inhibitors of Tau Fibril Formation, Fluorescence Polarization; tau K18 P301L Alexa594 fluorescence, heparin fibrillization; Potency, µM (titrated, usually from 57.7 µM), inactives show at the highest dose activity change, negative = decrease; 280,000 compounds, 0.93% hits; further: potency means the concentration at half of the fitted maximal effect; nearly all actives have a fitted effect of over 55% in size
#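 Human K18 P301L tau (15 uM unlabeled plus 0.24 uM Alexa 594-labeled, final) in 100 mM sodium acetate pH 7 was mixed with compound and 20 uM heparin and incubated 6 hr at 37 C.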
# JMJD2E inh: qHTS Assay for Inhibitors of Human Jumonji Domain Containing 2E (JMJD2E). 230,000 compounds, 1.6% hits. Lysine-specific demethylase 4E (Homo sapiens), B2RXH2. AID 2147, 2009. Potency, µM (highest dose often 57.1 µM), for inactives: top-dose activity change, negative = inhibition, actives largely listed as inhibitors. JMJD2E catalytic domain, FDH-coupled NADH fluorescence (FDH is formaldehyde dehydrogenase);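 further: potency means the concentration at half of the fitted maximal effect; 0% = wells with enzyme and -100% = buffer wells without enzyme; nearly all actives have a fitted effect of over 50% in size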
# Target sequence (B2RXH2 1-337 limits assumed): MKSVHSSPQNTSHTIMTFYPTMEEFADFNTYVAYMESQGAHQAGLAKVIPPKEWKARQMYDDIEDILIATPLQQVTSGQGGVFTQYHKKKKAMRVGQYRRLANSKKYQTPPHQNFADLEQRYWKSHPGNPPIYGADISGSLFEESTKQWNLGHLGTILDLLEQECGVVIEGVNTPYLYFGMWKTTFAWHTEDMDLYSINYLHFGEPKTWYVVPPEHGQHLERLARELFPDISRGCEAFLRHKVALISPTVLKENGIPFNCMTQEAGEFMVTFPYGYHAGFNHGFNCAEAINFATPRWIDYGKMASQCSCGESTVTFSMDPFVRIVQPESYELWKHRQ
# Tau fibril ThT: qHTS for Inhibitors of Tau Fibril Formation, Thioflavin T Binding. Microtubule-associated protein tau (Homo sapiens), P10636. 270,000 compounds, 2.1% hits. AID 1460, 2008. recombinant tau K18 P301L (four-repeat tau fragment), heparin-induced fibrillization, ThT fluorescence. Potency, µM (doses to about 57.4 µM), inactives show at the top dose activity, negative = inhibition, most hits filed as inhibitors; further: potency means the concentration at half of the fitted maximal effect; nearly all actives have a fitted effect of over 55% in size
# Target sequence (P10636 561-689 P618L limits assumed): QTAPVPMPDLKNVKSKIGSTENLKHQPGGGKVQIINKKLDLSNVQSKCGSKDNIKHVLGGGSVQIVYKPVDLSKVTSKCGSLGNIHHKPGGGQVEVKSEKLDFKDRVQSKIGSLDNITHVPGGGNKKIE
#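 Aggregation was driven by heparin (20 uM final) acting on recombinant tau […] bearing P301L in 100 mM sodium acetate pH 7; fibrils were detected with Thioflavin T.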
# Tau FP inhib: qHTS for Inhibitors of Tau Fibril Formation, Fluorescence Polarization; Potency, µM (doses to about 57.7 µM), inactives show at the top dose activity, negative = inhibition, most hits filed as inhibitors; 280,000 compounds, 0.39% hits; Microtubule-associated protein tau (Homo sapiens), P10636; K18 P301L tau heparin fibrillization, Alexa594 FP, 6 h; AID 1468, 2008; further: potency means the concentration at half of the fitted maximal effect; nearly all actives have a fitted effect of over 55% in size
#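 Recombinant K18 P301L […], labeled with Alexa 594 at 0.24 uM over 15 uM unlabeled; heparin inducer 20 uM final; 37 C, 6 hr; FP endpoint.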
# Coupling enz: qHTS Assay for Inhibitors of Fructose-1,6-bisphosphate Aldolase from Giardia Lamblia: Coupling assay counterscreen; coupling enzyme system counterscreen, AmpLite Red fluorescence; activity change, negative = inhibition, % at 58.2 µM, hits read low; 290,000 compounds, 0.67% hits; in the data active means activity change below about -30%
#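 Counterscreen of the coupled detection system alone, without aldolase: glyceraldehyde-3-phosphate coupling enzymes plus AmpLite Red readout. Compounds at 57.5 uM final, 10 min RT preincubation, 20 min RT reaction, fluorescence 525/598 nm.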
# * = called active by the depositor; ? = inconclusive; · = no result shown; ! = not active in a repeat; [ ] = remark or other dose. Unless noted, the call rests on the fitted dose curve; in most records, active means well fitted curve in the direction sought with a large enough effect; inconclusive means small, poorly fitted or top-dose-only effect, or another doubt; inactive means no such curve, though single readings can be large; an effect the other way counts as inactive or inconclusive. Unless noted, on the % scale 0 is the no-effect control and ±100 the full control effect.
SMILES,Tau fluor counter,JMJD2E inh,Tau fibril ThT,Tau FP inhib,Coupling enz
CCN(CC(=O)NCc1ccc(F)cc1)C(=O)/C=C/c1cccs1,-1%,-6%,-5%,-3%,1
COc1cccc(O)c1O,11µM*[quencher],7.9µM*,14µM*,25µM*,-33*
C[C@H](CCC(=O)O)C1CC[C@H]2C3CC[C@@H]4C[C@H](O)CC[C@]4(C)C3C[C@H](O)[C@]12C (stereo partly specified),3%,·,-5%,-1%,·
O=C(N/N=C/c1c[nH]c2ccccc12)c1cc(-c2ccccc2)n[nH]1,25µM*[quencher],-29%,?,15%,3
COc1ccc(NC(=O)CCCc2nnc3n(C(C)C)c(=O)c4sccc4n23)cc1Cl,-16%,·,-3%,-9%,·
CC(=O)Nc1ccn(C2CC3OCC(NC(=O)C(NC(=O)OC(C)(C)C)C(C)OCc4ccccc4)C3O2)c(=O)n1 (stereo unspecified),·,·,·,·,2
CCn1ccnc1CN1CCc2c([nH]c3ccccc23)C1C1CCCCC1 (stereo unspecified),-21%,28µM*,?,-6%,-2
CC(=O)OC[C@@H]1O[C@@H](O/N=C2/C[C@@H](O)[C@@H](O)[C@@H]3[C@@H]4C(=O)N(C5CCCCC5)C(=O)[C@H]4CC[C@@H]23)[C@H](OC(C)=O)[C@H](OC(C)=O)[C@@H]1OC(C)=O,-13%[11.6 µM],·,-11%[11.5 µM],4%[11.6 µM],2
Cc1cccc(NC(=O)Cn2c(=O)c3cccn3c3ccccc32)c1C,?,·,-10%,18µM*,·
CCCCOc1cc(C(=O)NCCN(CC)CC)c2ccccc2n1,-12%,32µM*,-5%,5%,1
COc1cc(NC(=O)C2CCN(S(=O)(=O)c3ccc4c(c3)oc(=O)n4C)CC2)cc(OC)c1,-28%,·,4%,-4%,·
Nc1ccccc1SC1CC(=O)N(c2ccc(Cl)c(Cl)c2)C1=O (stereo unspecified),?,2%,5%,28µM*,0
O=c1cc(-c2ccccc2O)oc2cc(O)ccc12,-8%,-2%,-7%,-16%,5
Oc1ccc(/C=N/NC(=S)Nc2cccnc2)c(O)c1O,11µM*[quencher],2.2µM*,1.6µM*,2µM*,-63*
Cc1ccc(S(=O)(=O)Nc2ccc(-c3nc4cc(NS(=O)(=O)c5ccc(C)cc5)ccc4o3)cc2)cc1,?,?,7%,16µM*,-9
CCNc1ccc(Br)cc(C(=O)/C=C/c2ccc(Cl)cc2)c1=O,?,25µM*,14µM*,?,-28
Cc1ccccc1NC(=O)CCC(=O)OCC(=O)c1cccc([N+](=O)[O-])c1,-8%,0%,-9%,-11%,-1
Oc1ccc(/C=N/NC(=S)Nc2cccnc2)c(O)c1,-23%,28µM*,?,?,5
COc1cc(/C=C/C(=O)c2cccs2)cc(OC)c1OC,-6%,?,?,1%,1
COc1cccc(-n2c(=O)c3sc4ccccc4c3n(CC(=O)Nc3cccc(Cl)c3)c2=O)c1,?,·,12%,22µM*,·
Cc1cccc(N2CCN(C(=O)c3sc4nc5n(c(=O)c4c3C)CCC5)CC2C)c1 (stereo unspecified),-16%,·,-4%,-22%,·
O=C(Nc1c(C(=O)N2CCN(c3ccccc3)CC2)oc2ccccc12)c1ccc(Br)o1,-10%,·,-14%,11%,·
Clc1ccc(-c2nc3ccccn3c2Nc2ccc3c(c2)OCCO3)s1,6.3µM*[quencher],·,?,11%,·
O=[N+]([O-])c1cc(/C=N\Nc2nc(-c3ccccc3)cs2)ccc1O,10µM*[quencher],-8%,3.2µM*,?,2
COc1ccc(C2C(C#N)=C(C)NC3=C2C(=O)c2ccccc23)cc1 (stereo unspecified),-26%,?,?,-11%,-1
SMILES,Tau fluor counter,JMJD2E inh,Tau fibril ThT,Tau FP inhib,Coupling enz
CCOC(=O)C1=C(C)N[C@@]2(O)c3ccccc3C(=O)[C@@]12O,-11%,-8%,3.5µM*,?,-13
Cc1ccc2c(Cl)cc(Cl)c(OCC(=O)NCc3ccco3)c2n1,-30%,25µM*,?,?,-21
O=C(N/N=C/c1ccccc1O)C1SCCCS1,3%,28µM*,6%,-6%,0
COc1ccc(-c2cnc(C)o2)cc1S(=O)(=O)Nc1ccc(C)c(F)c1,?,·,-15%,1%,·
C[C@H](NC(=O)c1[nH]cnc1C(=O)Nc1ccc(CNC(=O)OC(C)(C)C)cc1)C(=O)OCc1ccccc1,?,-4%,12%,?,-2
O=C(Nc1cccnc1)c1ccc(N2CCOCC2)c([N+](=O)[O-])c1,·,·,·,·,-2
Oc1ccccc1-c1nc(/C=C/c2ccccc2)nn1-c1ccccc1,?,1%,-12%,-17%,1

# Assay outcomes (PubChem BioAssay)
